The source of these data is the OligoGym collection.
Further: reference of the scale not given here.

The target of one assay is RWDD2B. Briefly: pooled miR-30 sensor sort-seq; sequence = guide strand. Conditions: shRNA.
TCAACTGACTGGACTGTGCTTC yielded a sensor-assay potency score (higher = more potent) of 0.407.
The same measure, in the same setting: to TTTCAGTTCTGCTACAGCCAGC belongs -0.902.
Still for that read-out and setting: to TCCATTAACACTGAACACTTTT belongs -0.901; to TTCCACACAAACAACACCAGGT, 0.95; to TAGAATATTCTTTCTTTTGCAT, 0.0563.
On the same count and under the same terms, with TTGGACATGTGTAAGTTTCTTG the figure was 0.645.
The sequence TTGATAGTAAAGTAGACTTTTG had a sensor-assay potency score (higher = more potent) of -1.18.
On the same count and under the same terms, to TTTTTCGTCAGATACATCCAGG belongs -0.29; to TCTTCTTTTCAATACAATCTTT, -0.675.
On the same count and under the same terms, to TCAGTATACAAACATCTCCATG belongs -1.45.
Same read-out and setting: with TAACACTGAACACTTTTTCTTC the figure was -0.298; with TTCAGTATACAAACATCTCCAT, 0.0635.

The next assay has as its target RXFP4. The description is as above. Conditions: shRNA.
As to TAGGAATTTGACAGGCATCGGA, the sensor-assay potency score (higher = more potent) came to 0.2.
With TAGACGTTGAGGACAGTGGCCG, the sensor-assay potency score (higher = more potent) was determined as 0.159.
On the same count and under the same terms, with TACAGCACAGGGTTGAGGCAGC the figure was -0.483; with TAGCTGGTGGTGATGACGCCCA, -0.885.
The same measure, in the same setting: with AACTTCACCAGGACACCCCAGA the figure was -1.12; with AGGAATTTGACAGGCATCGGAG, -1.05; with TTGAAGACGAAGGTGTCTGAAG, -0.402.
Consider TAGCGAGCAACGCTCAGCGCTG, for which the sensor-assay potency score (higher = more potent) was -1.3.
Same read-out and setting: with TCAGGAGACAGTACAGCACAGG the figure was -0.981; with TCTTGCAGAGGGCACCTCCGAA, -1.29; with TAGAAGGGCGGCTCTCCCGGGG, -0.734.
The same measure, in the same setting: with TTGCTTGCGACCCACCGCCTGC the figure was -0.81.

The target in a further assay is RYK. The description is as above. The note with it: shRNA.
As for TTGTAGCACATTTTCCTTCGTT, the sensor-assay potency score (higher = more potent) was found to be 0.000719.
For TAACTGTTTTGACAAATGCTTG, the sensor-assay potency score (higher = more potent) is -1.47.
Still for that read-out and setting: to TTTTTGTAGCACATTTTCCTTC belongs -0.15; to TTGAAGACAAACCATTTCCCAG, -0.946.
On the same count and under the same terms, with TTGTATTATCTCCTTTTCCAGA the figure was -1.16; with TATTCGGTAACCATCTTTCAGG, -0.693.
Take TTACTGCACAACAAACCCCTAC: the sensor-assay potency score (higher = more potent) is -0.546.
Same read-out and setting: with TATTGCTATATCCTTCACCTTG the figure was -0.912; with TTGTCTGTGATCTTAACTTGAA, -0.554.
Same read-out and setting: to TTTAGAGTTATCCTCTCTCTGG belongs -0.8; to TTTCATACTATGAAGGTGCAAA, -0.131.
The same measure, in the same setting: to TTTTCATCTATTAAAATCCCAT belongs -0.695.
